These results are taken from publication PMC11006913.

Changes are numbered by the printed parent chain.

Common to all, as to test: PBM; 200 nM protein, PBS
Holding throughout (details): dsDNA, one strand shown

The target of experiment [1] is CRX (Homo sapiens, UniProt O43186 26-111).
In experiment [2] the target is HOXB9 (Homo sapiens, UniProt P17482 171-250, T197M).
In experiment [3] the target is HOXC9 (Homo sapiens, UniProt P31274 178-260, K195R).
Experiment [4] deals with HOXA7 (Homo sapiens, UniProt P31268 116-202).
Chain of HOXA7 (Homo sapiens, UniProt P31268 116-202) (P31268 116-202): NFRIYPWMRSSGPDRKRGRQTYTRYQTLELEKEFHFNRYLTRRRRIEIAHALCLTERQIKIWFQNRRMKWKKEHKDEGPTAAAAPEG
In experiment [5] the target is HOXC10 (Homo sapiens, UniProt Q9NYD6 254-340).
Chain of HOXC10 (Homo sapiens, UniProt Q9NYD6 254-340) (Q9NYD6 254-340): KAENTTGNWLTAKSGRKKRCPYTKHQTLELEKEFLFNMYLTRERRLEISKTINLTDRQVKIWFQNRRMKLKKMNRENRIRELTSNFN
The target in experiment [6] is HOXB9 (Homo sapiens, UniProt P17482 171-250).
Chain of HOXB9 (Homo sapiens, UniProt P17482 171-250) (P17482 171-250): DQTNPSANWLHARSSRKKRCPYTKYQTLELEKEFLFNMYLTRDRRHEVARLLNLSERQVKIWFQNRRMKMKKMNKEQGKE
Experiment [7] addresses CRX (Homo sapiens, UniProt O43186 26-111, E42D).
For experiment [8], the target named is HOXC9 (Homo sapiens, UniProt P31274 178-260).
Chain of HOXC9 (Homo sapiens, UniProt P31274 178-260) (P31274 178-260): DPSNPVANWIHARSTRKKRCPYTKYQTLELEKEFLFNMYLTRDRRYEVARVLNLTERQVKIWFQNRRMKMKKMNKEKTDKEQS
Experiment [9] concerns the target HOXD13 (Homo sapiens, UniProt P35453 263-343, T313R).
In experiment [10] the target is HOXC9 (Homo sapiens, UniProt P31274 178-260, R193K).
Chain of HOXC9 (Homo sapiens, UniProt P31274 178-260, R193K) (P31274 178-260 R193K): as the sequence (P31274 178-260) above, with R16K counted along it
The target of experiment [11] is HOXD13 (Homo sapiens, UniProt P35453 263-343).
Chain of HOXD13 (Homo sapiens, UniProt P35453 263-343) (P35453 263-343): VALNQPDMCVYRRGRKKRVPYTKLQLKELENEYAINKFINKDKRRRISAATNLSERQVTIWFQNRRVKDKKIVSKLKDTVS
Experiment [12] deals with HOXC10 (Homo sapiens, UniProt Q9NYD6 254-340, K271E).
Chain of HOXC10 (Homo sapiens, UniProt Q9NYD6 254-340, K271E) (Q9NYD6 254-340 K271E): as the sequence (Q9NYD6 254-340) above, with K18E counted along it
The target in experiment [13] is HOXD13 (Homo sapiens, UniProt P35453 263-343, T313A).
Chain of HOXD13 (Homo sapiens, UniProt P35453 263-343, T313A) (P35453 263-343 T313A): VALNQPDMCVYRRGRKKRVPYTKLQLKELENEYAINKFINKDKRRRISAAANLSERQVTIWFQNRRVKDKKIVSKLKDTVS
Experiment [14] deals with HOXB9 (Homo sapiens, UniProt P17482 171-250, R186Q).
Chain of HOXB9 (Homo sapiens, UniProt P17482 171-250, R186Q) (P17482 171-250 R186Q): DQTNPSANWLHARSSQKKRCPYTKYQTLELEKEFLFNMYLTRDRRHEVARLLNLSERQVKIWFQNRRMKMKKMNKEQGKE
Experiment [15] addresses HOXC9 (Homo sapiens, UniProt P31274 178-260, R222W).
For experiment [16], the target named is HOXA7 (Homo sapiens, UniProt P31268 116-202, W177C).
Chain of HOXA7 (Homo sapiens, UniProt P31268 116-202, W177C) (P31268 116-202 W177C): as the sequence (P31268 116-202) above, with W62C counted along it
The target in experiment [17] is CRX (Homo sapiens, UniProt O43186 26-111, R41L).
Chain of CRX (Homo sapiens, UniProt O43186 26-111, R41L) (O43186 26-111 R41L): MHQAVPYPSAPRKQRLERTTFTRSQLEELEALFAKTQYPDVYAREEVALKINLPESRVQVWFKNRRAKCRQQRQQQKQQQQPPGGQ
For experiment [18], the target named is T1, VENTX (Homo sapiens, UniProt O95231 78-163, R121Q).
T1 sequence: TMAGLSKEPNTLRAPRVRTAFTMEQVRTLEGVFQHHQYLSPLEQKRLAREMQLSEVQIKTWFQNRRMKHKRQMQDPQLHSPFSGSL

Experiment [19] concerns the target T2, VENTX (Homo sapiens, UniProt O95231 78-163).
T2 sequence: T1 sequence with Q44R

Experiment [20] deals with T3, VENTX (Homo sapiens, UniProt O95231 78-163, Y115F).
T3 sequence: T1 sequence with Y38F, Q44R

Experiment [21] deals with T4, NKX2-4 (Homo sapiens, UniProt Q9H2Z4 175-261, P217L).
T4 sequence: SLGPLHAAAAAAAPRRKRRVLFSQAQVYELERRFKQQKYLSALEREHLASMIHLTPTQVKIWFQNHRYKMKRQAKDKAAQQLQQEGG

The target in experiment [22] is T5, NKX2-4 (Homo sapiens, UniProt Q9H2Z4 175-261).
T5 sequence: T4 sequence with L43P

The target of experiment [23] is HOXA2 (Homo sapiens, UniProt O43364 129-215, R185T).
Chain of HOXA2 (Homo sapiens, UniProt O43364 129-215, R185T) (O43364 129-215 R185T): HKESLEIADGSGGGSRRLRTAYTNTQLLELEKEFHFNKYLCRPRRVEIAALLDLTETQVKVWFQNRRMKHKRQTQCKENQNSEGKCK
Experiment [24] addresses PITX2 (Homo sapiens, UniProt Q99697 72-157).
The target in experiment [25] is HOXA2 (Homo sapiens, UniProt O43364 129-215, R185K).
Chain of HOXA2 (Homo sapiens, UniProt O43364 129-215, R185K) (O43364 129-215 R185K): as the sequence (O43364 129-215 R185T) above, with T57K counted along it
Experiment [26] concerns the target T6, NKX2-4 (Homo sapiens, UniProt Q9H2Z4 175-261, R246Q).
T6 sequence: T4 sequence with L43P, R72Q

Experiment [27] concerns the target HOXA2 (Homo sapiens, UniProt O43364 129-215, Y150S).
Experiment [28] has as its target NKX3-2 (Homo sapiens, UniProt P78367 192-278, P234S).
In experiment [29] the target is HOXA2 (Homo sapiens, UniProt O43364 129-215).
Chain of HOXA2 (Homo sapiens, UniProt O43364 129-215) (O43364 129-215): as the sequence (O43364 129-215 R185T) above, with T57R counted along it
For experiment [30], the target named is NKX3-2 (Homo sapiens, UniProt P78367 192-278).
Chain of NKX3-2 (Homo sapiens, UniProt P78367 192-278) (P78367 192-278): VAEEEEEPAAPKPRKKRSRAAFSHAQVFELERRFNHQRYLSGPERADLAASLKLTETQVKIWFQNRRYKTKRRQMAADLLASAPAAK

Chain of CRX (Homo sapiens, UniProt O43186 26-111, E42D) (O43186 26-111 E42D): as the sequence (O43186 26-111 R41L) above, with L16R, E17D counted along it
Chain of CRX (Homo sapiens, UniProt O43186 26-111) (O43186 26-111): as the sequence (O43186 26-111 R41L) above, with L16R counted along it
Chain of HOXC9 (Homo sapiens, UniProt P31274 178-260, K195R) (P31274 178-260 K195R): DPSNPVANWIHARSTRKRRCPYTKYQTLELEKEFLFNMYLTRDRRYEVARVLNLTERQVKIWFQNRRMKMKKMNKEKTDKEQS
Chain of HOXB9 (Homo sapiens, UniProt P17482 171-250, T197M) (P17482 171-250 T197M): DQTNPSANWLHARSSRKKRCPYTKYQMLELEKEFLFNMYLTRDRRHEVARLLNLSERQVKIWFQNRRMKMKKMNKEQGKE
Chain of NKX3-2 (Homo sapiens, UniProt P78367 192-278, P234S) (P78367 192-278 P234S): as the sequence (P78367 192-278) above, with P43S counted along it
Chain of HOXA2 (Homo sapiens, UniProt O43364 129-215, Y150S) (O43364 129-215 Y150S): as the sequence (O43364 129-215 R185T) above, with Y22S, T57R counted along it
Chain of HOXC9 (Homo sapiens, UniProt P31274 178-260, R222W) (P31274 178-260 R222W): as the sequence (P31274 178-260) above, with R45W counted along it
Chain of HOXD13 (Homo sapiens, UniProt P35453 263-343, T313R) (P35453 263-343 T313R): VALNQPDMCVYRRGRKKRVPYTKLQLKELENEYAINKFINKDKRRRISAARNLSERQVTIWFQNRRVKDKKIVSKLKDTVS

As to ATTTATGG, the binding signal in experiment [1] is 10.2 upbm affinity estimate (log intensity, higher = more binding, comparable within an allelic series); in experiment [2] it was 9.79 upbm affinity estimate (log intensity, higher = more binding, comparable within an allelic series); in [3], 12.7 upbm affinity estimate (log intensity, higher = more binding, comparable within an allelic series); in experiment [4], 10.6 upbm affinity estimate (log intensity, higher = more binding, comparable within an allelic series); in experiment [5] it was 12.5 upbm affinity estimate (log intensity, higher = more binding, comparable within an allelic series); in experiment [6], 12.1 upbm affinity estimate (log intensity, higher = more binding, comparable within an allelic series). For the same sequence, the binding signal in experiment [7] is 9.96 upbm affinity estimate (log intensity, higher = more binding, comparable within an allelic series); in experiment [8], 12.9 upbm affinity estimate (log intensity, higher = more binding, comparable within an allelic series); in [9], 10.8 upbm affinity estimate (log intensity, higher = more binding, comparable within an allelic series); in experiment [10], 12.8 upbm affinity estimate (log intensity, higher = more binding, comparable within an allelic series); in experiment [11], 12.1 upbm affinity estimate (log intensity, higher = more binding, comparable within an allelic series); in experiment [12] it was 11.7 upbm affinity estimate (log intensity, higher = more binding, comparable within an allelic series). Further, the binding signal in [13] is 11.8 upbm affinity estimate (log intensity, higher = more binding, comparable within an allelic series); in [14], 11.8 upbm affinity estimate (log intensity, higher = more binding, comparable within an allelic series); in [15] it was 11.2 upbm affinity estimate (log intensity, higher = more binding, comparable within an allelic series); in experiment [16], 8.83 upbm affinity estimate (log intensity, higher = more binding, comparable within an allelic series); in experiment [17] it was 9.82 upbm affinity estimate (log intensity, higher = more binding, comparable within an allelic series).
ATTATCTC: the binding signal is 11.7 upbm affinity estimate (log intensity, higher = more binding, comparable within an allelic series) in experiment [1]; 11.4 upbm affinity estimate (log intensity, higher = more binding, comparable within an allelic series) in [3]; 11.5 upbm affinity estimate (log intensity, higher = more binding, comparable within an allelic series) in experiment [7]; 11.4 upbm affinity estimate (log intensity, higher = more binding, comparable within an allelic series) in experiment [8]; 11.4 upbm affinity estimate (log intensity, higher = more binding, comparable within an allelic series) in [10]; 11.5 upbm affinity estimate (log intensity, higher = more binding, comparable within an allelic series) in experiment [17].
Regarding CCCGACCC, the binding signal in experiment [1] is 7.98 upbm affinity estimate (log intensity, higher = more binding, comparable within an allelic series); in experiment [18], 7.97 upbm affinity estimate (log intensity, higher = more binding, comparable within an allelic series); in [19] it was 8.07 upbm affinity estimate (log intensity, higher = more binding, comparable within an allelic series); in experiment [20] it was 8.09 upbm affinity estimate (log intensity, higher = more binding, comparable within an allelic series); in experiment [7], 8.12 upbm affinity estimate (log intensity, higher = more binding, comparable within an allelic series); in experiment [17] it was 8.25 upbm affinity estimate (log intensity, higher = more binding, comparable within an allelic series).
For GCCCGGGC, the binding signal in [1] was 8.05 upbm affinity estimate (log intensity, higher = more binding, comparable within an allelic series); in experiment [21], 8.34 upbm affinity estimate (log intensity, higher = more binding, comparable within an allelic series); in experiment [5], 9.84 upbm affinity estimate (log intensity, higher = more binding, comparable within an allelic series); in experiment [22], 8.35 upbm affinity estimate (log intensity, higher = more binding, comparable within an allelic series); in [23] it was 6.98 upbm affinity estimate (log intensity, higher = more binding, comparable within an allelic series); in experiment [7], 8.04 upbm affinity estimate (log intensity, higher = more binding, comparable within an allelic series). Moreover, the binding signal is 8.05 upbm affinity estimate (log intensity, higher = more binding, comparable within an allelic series) in experiment [24]; 9.77 upbm affinity estimate (log intensity, higher = more binding, comparable within an allelic series) in experiment [25]; 10.1 upbm affinity estimate (log intensity, higher = more binding, comparable within an allelic series) in experiment [12]; 8.33 upbm affinity estimate (log intensity, higher = more binding, comparable within an allelic series) in [26]; 10.4 upbm affinity estimate (log intensity, higher = more binding, comparable within an allelic series) in experiment [27]; 9.95 upbm affinity estimate (log intensity, higher = more binding, comparable within an allelic series) in experiment [28]. The binding signal was 8.04 upbm affinity estimate (log intensity, higher = more binding, comparable within an allelic series) in experiment [17]; 7.45 upbm affinity estimate (log intensity, higher = more binding, comparable within an allelic series) in experiment [29]; 9.83 upbm affinity estimate (log intensity, higher = more binding, comparable within an allelic series) in experiment [30].
